For 5 compounds, outcome and AC50 results are on record in PubChem BioAssay (EPA / NIEHS).

Activity calls are given as the source filed them. How the source made its calls: active means hit-call score of the fitted dose curve at least 0.9, where 1 is the maximum; inactive means score below 0.9.

Details in all cases: mRNA level, 48 h; actives raise or lower the signal
Read-out in assay [1]: growth arrest and DNA damage 45 (GADD45A), GADD45A (gene 1647)
As to the kind of experiment: LTEA_HepaRG_GADD45A: Life Technologies and Expression Analysis (LTEA) Assay for growth arrest and DNA damage 45 (GADD45A) using HepaRG (AID 2283458). The method, boiled down: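 Eight-point concentration-response in HepaRG cells: 48 h chemical exposure, 0.5% DMSO vehicle, top dose 100 uM. Normalized qRT-PCR mRNA readout with bidirectional fitting relative to DMSO.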

Read-out in assay [2]: Forkhead box O3 (FOXO3), FOXO3 (gene 2309)
As to the kind of experiment: LTEA_HepaRG_FOXO3: Life Technologies and Expression Analysis (LTEA) Assay for Forkhead box O3 (FOXO3) using HepaRG (AID 2283459). The method, boiled down: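 qRT-PCR readout of FOXO3 transcript, normalized to three housekeeping genes (ACTB, GAPDH, POLR2A); gain or loss fitted against 0.5% DMSO vehicle. HepaRG cells, 48 h chemical exposure, 8-point half-log series, top 100 uM.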

Read-out in assay [3]: ABC Transporter (ABCB1), ABCB1 (gene 5243)
As to the kind of experiment: LTEA_HepaRG_ABCB1: Life Technologies and Expression Analysis (LTEA) Assay for ABC Transporter (ABCB1) using HepaRG (AID 2283460). The method, boiled down: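 HepaRG, 48 h exposure, 8-pt half-log series from 100 uM, 0.5% DMSO vehicle, duplicates. Readout: ABCB1 transcript by Fluidigm TaqMan qRT-PCR, housekeeping-normalized; bidirectional curve fit vs DMSO baseline.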

Read-out in assay [4]: growth arrest and DNA damage 45 (GADD45B), GADD45B (gene 4616)
Description: LTEA_HepaRG_GADD45B: Life Technologies and Expression Analysis (LTEA) Assay for growth arrest and DNA damage 45 (GADD45B) using HepaRG (AID 2283461). A digest of the protocol: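 HepaRG, ~100,000 cells/well, 48 h plating; serum-free induction medium; cpd 100 uM top, half-log x8, 0.5% DMSO, duplicate, 48 h; lysis in RLT, RNA isolation, qRT-PCR; norm ACTB/GAPDH/POLR2A; bidirectional fit vs DMSO.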

Read-out in assay [5]: ABC Transporter (ABCB11), ABCB11 (gene 8647)
Description: LTEA_HepaRG_ABCB11: Life Technologies and Expression Analysis (LTEA) Assay for ABC Transporter (ABCB11) using HepaRG (AID 2283463). The method, boiled down: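 HepaRG, 48 h exposure, 8-pt half-log CRC top 100 uM, 0.5% DMSO vehicle, duplicates. Readout: TaqMan qRT-PCR of ABCB11 mRNA, housekeeping-normalized (ACTB/GAPDH/POLR2A). Bidirectional fit vs DMSO baseline.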

Read-out in assay [6]: ABC Transporter (ABCC2), ABCC2 (gene 1244)
Description: LTEA_HepaRG_ABCC2: Life Technologies and Expression Analysis (LTEA) Assay for ABC Transporter (ABCC2) using HepaRG (AID 2283464). A digest of the protocol:
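HepaRG, 48 h post-plating; serum-free induction medium; cpd 8-pt, 100 uM top, half-log, 0.5% DMSO, duplicate, 48 h. Readout: ABCC2 mRNA by qRT-PCR, norm. ACTB/GAPDH/POLR2A. Bidirectional fit vs DMSO baseline.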

Read-out in assay [7]: ATP-citrate lyase (ACLY), ACLY (gene 47)
As to the kind of experiment: LTEA_HepaRG_ACLY: Life Technologies and Expression Analysis (LTEA) Assay for ATP-citrate lyase (ACLY) using HepaRG (AID 2283466). The method, boiled down: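 qRT-PCR readout of ACLY transcript after 48 h chemical treatment of HepaRG cells; expression normalized to three housekeeping genes. Eight-point half-log series, highest 100 uM, 0.5% DMSO vehicle. Gain or loss fitted against DMSO baseline.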

Read-out in assay [8]: Peroxisomal acyl-coenzyme A oxidase 1 (ACOX1) gene, ACOX1 (gene 51)
As to the kind of experiment: LTEA_HepaRG_ACOX1: Life Technologies and Expression Analysis (LTEA) Assay for Peroxisomal acyl-coenzyme A oxidase 1 (ACOX1) gene using HepaRG (AID 2283467). A digest of the protocol:
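HepaRG, 48 h chemical exposure, 8-pt half-log series from 100 uM top, 0.5% DMSO vehicle, duplicates. Readout: ACOX1 mRNA by Fluidigm qRT-PCR, housekeeping-normalized; bidirectional fit vs DMSO baseline.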

Read-out in assay [9]: Alkaline Phosphatase, Placental (ALPP) gene, ALPP (gene 250)
Description: LTEA_HepaRG_ALPP: Life Technologies and Expression Analysis (LTEA) Assay for Alkaline Phosphatase, Placental (ALPP) gene using HepaRG (AID 2283468). A digest of the protocol:
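HepaRG, 48 h plating then 48 h dosing, serum-free induction medium, 0.5% DMSO. 8 conc, half-log, max 100 uM, duplicates. Endpoint: ALPP transcript by qRT-PCR, housekeeping-normalized; gain or loss fitted vs DMSO.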

Read-out in assay [10]: Bcl-2 (BAD) gene, BAD (gene 572)
Description: LTEA_HepaRG_BAD: Life Technologies and Expression Analysis (LTEA) Assay for Bcl-2 (BAD) gene using HepaRG (AID 2283469). A digest of the protocol:
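HepaRG, 48 h exposure, 8-pt half-log curve from 100 uM in 0.5% DMSO, duplicates. Readout: TaqMan qRT-PCR for BAD mRNA, housekeeping-normalised (ACTB/GAPDH/POLR2A); gain or loss fitted against DMSO baseline.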

Read-out in assay [11]: Bcl-2 (BAX) gene, BAX (gene 581)
As to the kind of experiment: LTEA_HepaRG_BAX: Life Technologies and Expression Analysis (LTEA) Assay for Bcl-2 (BAX) gene using HepaRG (AID 2283470). A digest of the protocol: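 Human HepaRG cells treated in duplicate for 48 h across eight concentrations (max 100 uM, 0.5% DMSO); BAX expression measured by qRT-PCR.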

Read-out in assay [12]: adenosine kinase (ADK) gene, ADK (gene 132)
Description: LTEA_HepaRG_ADK: Life Technologies and Expression Analysis (LTEA) Assay for adenosine kinase (ADK) gene using HepaRG (AID 2283471). A digest of the protocol:
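ADK expression quantified by qRT-PCR, normalised to three housekeeping genes, after 48 h exposure of HepaRG cells to eight concentrations (top 100 uM, half-log steps, duplicate, 0.5% DMSO). Up- or down-regulation fitted relative to vehicle.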

Read-out in assay [13]: Alpha-fetoprotein (AFP) gene, AFP (gene 174)
Description: LTEA_HepaRG_AFP: Life Technologies and Expression Analysis (LTEA) Assay for Alpha-fetoprotein (AFP) gene using HepaRG (AID 2283472). A digest of the protocol: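 Measures AFP mRNA change in HepaRG after 48 h chemical exposure (8 half-log concentrations, highest 100 uM, 0.5% DMSO). Fold change relative to DMSO, fitted in both directions.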

Read-out in another assay: BCL2L11 (gene 10018)
Description: LTEA_HepaRG_BCL2L11: Life Technologies and Expression Analysis (LTEA) Assay for Bcl-2 (BCL2L11) gene using HepaRG (AID 2283473). The method, boiled down:
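Read-out is BCL2L11 transcript level by qRT-PCR, normalized to three housekeeping genes and fitted bidirectionally against 0.5% DMSO vehicle. HepaRG cells received chemicals for 48 h in serum-free induction medium, 100 uM down in half-log dilutions.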

Read-out in assay [14]: Apolipoprotein A-V (APOA5) gene, APOA5 (gene 116519)
As to the kind of experiment: LTEA_HepaRG_APOA5: Life Technologies and Expression Analysis (LTEA) Assay for Apolipoprotein A-V (APOA5) gene using HepaRG (AID 2283474). The method, boiled down:
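Readout is APOA5 transcript level by qRT-PCR on Fluidigm dynamic arrays, normalized to three housekeeping genes. HepaRG cultures received chemicals for 48 h at up to 100 uM (half-log steps, 0.5% DMSO), with gain or loss scored relative to DMSO.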

Read-out in assay [15]: Apoptosis regulator Bcl-2 (Homo sapiens) (UniProt P10415)
As to the kind of experiment: LTEA_HepaRG_BCL2: Life Technologies and Expression Analysis (LTEA) Assay for Bcl-2 gene using HepaRG (AID 2283475). A digest of the protocol:
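Each chemical was tested in duplicate on HepaRG cultures held in serum-free induction medium for 48 h, highest concentration 100 uM with half-log dilutions. Transcript levels came from multiplexed qRT-PCR, normalised to housekeeping genes; activity was scored in either direction relative to DMSO.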

Read-out in assay [16]: Bcl-2 (BID) gene, BID (gene 637)
As to the kind of experiment: LTEA_HepaRG_BID: Life Technologies and Expression Analysis (LTEA) Assay for Bcl-2 (BID) gene using HepaRG (AID 2283476). The method, boiled down:
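Assay used HepaRG hepatic cells treated 48 h in serum-free medium with half-log dilutions from 100 uM. Endpoint: BID mRNA, qRT-PCR, normalized to ACTB/GAPDH/POLR2A.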

Read-out in another assay: Caspase-3 (Homo sapiens) (UniProt P42574)
As to the kind of experiment: LTEA_HepaRG_CASP3: Life Technologies and Expression Analysis (LTEA) Assay for cysteine-aspartic acid protease (CASP3) using HepaRG (AID 2283477). A digest of the protocol: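 Read-out is CASP3 mRNA level by TaqMan qRT-PCR in human HepaRG cells after 48 h chemical exposure. Eight half-log concentrations topping at 100 uM were tested in 0.5% DMSO; gain or loss was fitted relative to DMSO.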

Read-out in assay [17]: ABC Transporter (ABCC3), ABCC3 (gene 8714)
Description: LTEA_HepaRG_ABCC3: Life Technologies and Expression Analysis (LTEA) Assay for ABC Transporter (ABCC3) using HepaRG (AID 2283462). The method, boiled down:
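Human HepaRG, 48 h dosing, 8-pt half-log series from 100 uM, 0.5% DMSO vehicle, duplicates. ABCC3 mRNA by TaqMan qRT-PCR, housekeeping-normalized; bidirectional curve fit vs DMSO.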

Caspase-3 (Homo sapiens), sequence (P42574 whole entry, looked up): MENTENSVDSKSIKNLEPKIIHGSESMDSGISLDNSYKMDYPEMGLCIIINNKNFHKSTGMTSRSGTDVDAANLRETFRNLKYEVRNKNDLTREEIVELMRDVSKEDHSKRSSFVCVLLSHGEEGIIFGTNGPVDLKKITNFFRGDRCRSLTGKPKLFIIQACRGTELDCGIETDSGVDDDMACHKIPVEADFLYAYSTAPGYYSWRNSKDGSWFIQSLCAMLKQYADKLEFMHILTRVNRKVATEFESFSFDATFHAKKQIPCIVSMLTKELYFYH
Apoptosis regulator Bcl-2 (Homo sapiens), sequence (P10415 whole entry, looked up): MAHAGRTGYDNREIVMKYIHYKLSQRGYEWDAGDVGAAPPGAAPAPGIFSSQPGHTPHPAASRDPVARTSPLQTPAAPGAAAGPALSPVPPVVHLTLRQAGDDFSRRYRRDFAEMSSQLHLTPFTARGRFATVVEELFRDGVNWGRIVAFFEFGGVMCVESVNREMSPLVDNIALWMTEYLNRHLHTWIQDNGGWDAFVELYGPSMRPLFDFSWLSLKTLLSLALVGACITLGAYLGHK

Turning to `CCN(CC)C(=S)SSC(=S)N(CC)CC`, the call in assay [1], in assay [2], in assay [3], in [4], in assay [5] and in assay [6] was inactive. For the same compound, the compound was classed as inactive in assay [7], in assay [8], in assay [9], in [10], in assay [11] and in assay [12]. Besides, the compound was classed as inactive (in [13]; with BCL2L11 (gene 10018); in [14]; in assay [15]; in [16]; in the assay with Caspase-3 (Homo sapiens)).
On to `COS(C)(=O)=O`, for which the outcome in [1], in assay [2], in assay [3], in assay [4], in assay [17] and in assay [5] was inactive. Besides, the result in assay [6], in assay [8], in [9], in assay [10], in assay [11] and in [12] was inactive. In addition, the result (in [13]; with BCL2L11 (gene 10018); in assay [14]; in assay [15]; in assay [16]; in the assay with Caspase-3 (Homo sapiens)) was inactive.
Take `CCc1ccc(O)c(C(C)(C)C)c1`: the compound was called inactive in assay [1], in assay [2], in assay [3], in assay [4], in assay [17] and in assay [5]. Moreover, the compound was called inactive in assay [6], in assay [8], in assay [9], in assay [10], in [11] and in assay [12]. The result (in [13]; with BCL2L11 (gene 10018); in [14]; in assay [15]) was inactive. Further, the AC50 (commonly the midpoint of the concentration-response curve, whichever way the signal moves) in assay [16] is 3.67 nM (active).
For the compound `c1ccc2ncccc2c1`, the result in assay [1], in assay [2], in assay [3], in assay [4], in assay [17] and in assay [5] was inactive. The compound was called inactive in assay [6], in assay [8], in assay [9], in assay [10], in assay [11] and in assay [12]. Moreover, the compound was called inactive (in [13]; with BCL2L11 (gene 10018); in assay [14]; in assay [15]; in [16]; in the assay with Caspase-3 (Homo sapiens)).
As for `OC(Cn1cncn1)(Cn1cncn1)c1ccc(F)cc1F`, the result in assay [1], in assay [2], in [3], in [4], in assay [17] and in assay [5] was inactive. Besides, the compound was called inactive in [6], in assay [8], in assay [9], in [10], in assay [11] and in assay [12]. Also, the compound was classed as inactive (in [13]; with BCL2L11 (gene 10018); in [14]; in [15]; in assay [16]; with Caspase-3 (Homo sapiens)).
